High-throughput results deposited in PubChem by National Center for Advancing Translational Sciences (NCATS).
Pf growth 48h = Primary qHTS for delayed death inhibitors of the malarial parasite plastid, 48 hour incubation. Potency, µM (titrated, usually from 28.7 µM), for inactives: at the top dose activity change, negative = inhibition, hits mostly inhibitors. P. falciparum luciferase growth in erythrocytes, 48 h. hit rate 5.9% among 310,000. AID 504832, 2011; further: potency means the concentration at half of the fitted maximal effect; on the % scale 0 is the no-effect control and ±100 the full control effect
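First compound was added to culture medium, then infected red cells at 0.1% parasitemia and 2% hematocrit (final). After incubation at 37 C under 5% CO2, luciferase detection reagent was dispensed and light output recorded.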
AMA1-RON2 inh = qHTS for Inhibitors of AMA1-RON; Towards Development of Antimalarial Drug Lead: Primary Screen; Plasmodium falciparum AMA1 (3D7) - RON2 peptide interaction; AlphaScreen AMA1-biotinylated RON2 peptide binding; Potency, µM (highest dose often 58.2 µM), inactives show top-dose activity change, negative = inhibition, actives largely listed as inhibitors; hit rate 0.2% among 360,000; AID 720542, 2013;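 further: potency means the concentration at half of the fitted maximal effect; 0% = vehicle wells and -100% = peptide control; nearly all actives have a fitted effect of over 45% in size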
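AMA1 (3D7) with his tag at 25 nM final met compounds first, then biotinylated RON2 peptide at 25 nM; detection used donor plus acceptor beads, 10 µg/mL apiece, read by AlphaScreen after 30 min at room temperature.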
Cycloheximide cs = Cycloheximide Counterscreen for Small Molecule Inhibitors of Shiga Toxin | cell reporter, cycloheximide protein synthesis inhibition counterscreen | max response, % | hit rate 12% among 300,000; in the data active means max response mostly above about 13%, no sharp cut-off; inactive means mostly below about 14%; further: read at 38.3 µM for the half of the compounds with a filed dose; 0% is about no effect
SARS PLP yeast = qHTS of Yeast-based Assay for SARS-CoV PLP; S. cerevisiae expressing SARS-CoV PLpro, growth rescue; Potency, µM (doses to about 32.9 µM), inactives show at the highest dose activity, positive = growth rescue, most hits filed as activators; hit rate 0.19% among 330,000; calls by dose curve; further: potency means the concentration at half of the fitted maximal effect; 0% is about no effect; nearly all actives have a fitted effect of over 55% in size
Pf growth 96h = Primary qHTS for delayed death inhibitors of the malarial parasite plastid, 96 hour incubation | AID 504834, 2011 | hit rate 6.9% among 320,000 | P. falciparum luciferase reporter growth, 96 h | Potency, µM (top dose mostly 28.7 µM), without a hit: at the highest dose activity change, negative = inhibition, hits mostly inhibitors; further: potency means the concentration at half of the fitted maximal effect; on the % scale 0 is the no-effect control and ±100 the full control effect
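P. falciparum expressing integrated firefly luciferase, in erythrocytes at 2% hematocrit, 0.05% parasitemia, incubated with compounds 96 h at 37 C, 5% CO2. Growth inhibition read as loss of luminescence; two-generation exposure targets delayed-death apicoplast inhibitors.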
Shiga inhibitor = A qHTS for Small Molecule Inhibitors of Shiga Toxin. Vero cells, Shiga toxin protein synthesis inhibition reporter. inhibition, % at 38.7 µM. hit rate 9.2% among 290,000. AID 2315, 2010; in the data active means inhibition mostly above about 28%, no sharp cut-off; inactive means mostly below about 43%; further: 0% is about no effect
* marks the source's active call; other numbers are inactive results; i = inactive; ? = inconclusive; . = no result given; [ ] = another dose, or the depositor's remark. Only some compounds are listed: those with a hit (about 19% of all), similar ones and a draw of the others. Unless noted, the call rests on the fitted dose curve; in most records, active means well fitted curve in the direction sought with a large enough effect; inconclusive means small, poorly fitted or top-dose-only effect, or another doubt; inactive means no such curve, though single readings can be large; an effect the other way counts as inactive or inconclusive.

SMILES	Pf growth 48h	AMA1-RON2 inh	Cycloheximide cs	SARS PLP yeast	Pf growth 96h	Shiga inhibitor
O=C(CCc1ccccc1)N1CCN(c2ccc([N+](=O)[O-])cc2)CC1	-24.7%	-9.5%	2.9	-4.4%	-20.8%	-0.1
O=C(CSc1nnnn1-c1ccccc1Cl)Nc1ccc2c(c1)OCCO2	94.4%	-6.8%	46.0*	-5.6%	10.5%	83.8*
CC(C)c1ccc(CNC(=O)CCc2ccccc2)cc1	?	14.5%	17.5	-2.6%	6.8%	17.1
O=C(CN1CCCCC1)N/N=C/c1ccccc1OCc1ccccc1	4.6%	-9.4%	-3.3	-13.4%	-5.5%	-2.0
CC(C)C(=O)Nc1ccc(Br)cc1Cl	50.0%	20.5%	5.3	0.1%	-12.7%	18.7
O=C(Nc1cccc(C(=O)N2CCCCCC2)c1)c1ccco1	13.4%	0.9%	10.4*	1.1%	-28.8%	-2.0
CN(C(=O)c1cccc(NC(=O)Cc2cccc(NC(=O)C3CCCN(C(=O)c4ccccc4)C3)c2)c1)C1CCC1 (stereo not drawn)	.	7.3%	.	.	.	.
CCOc1ccc(N=Cc2ccccc2O)cc1	.	2.3%	.	.	.	.
Cc1ccc(C)c(NC(=O)CN(C)C(=O)c2ccccc2Cc2ccccc2)c1	?	2.3%	.	4.2%	?	.
COc1ccc(-c2csc(N3N=C(C)C(C)C3=O)n2)cc1 (stereo not drawn)	98.6%	104.8%	15.2*	-5.3%	11.7µM*	37.0
O=C(c1ccc(Cn2c(=O)[nH]c3ccccc3c2=O)cc1)N1CCN(c2ccccc2)CC1	?	6.6%	-2.4	5.3%	3.29µM*	2.6
c1ccc(-n2c3ccccc3c3ccccc32)cc1	29.1%	22.4%	-1.3	-1.9%	34.0%	-8.5
COc1ccccc1CNC(=O)c1cc(-c2cccnc2)nc2ccccc12	10.4µM*	1.1%	17.9	-3.6%	-10.1%	14.2
CCOC(=O)C1CCN(c2ncnc3c2cnn3C)CC1	8.1%	45.1%	-2.1	1.0%	128.0%	-2.9
CC(C)=CCC[C@H](C)C[C@@H]1Cc2[nH]c(=S)[nH]c(=O)c2[C@@H](c2ccc(F)cc2)O1	.	96.7%	.	.	.	.
CCCC(c1nnnn1Cc1ccccc1)N1CCN(c2ccccc2OC)CC1 (stereo not drawn)	-20.6%	-8.6%	-5.3	-0.6%	?	-8.9
CNC(=S)N1CCc2cc(OC)c(OC)cc2C1COc1ccc(F)cc1 (stereo not drawn)	?	-8.9%	-4.4	-0.4%	-39.1%	-6.2
Cc1ccc(S(=O)(=O)Nc2ccc(C(=O)Nc3ccncc3)cc2)cc1	-26.1%	-12.2%	-1.6	15.0%	10.4µM*	-8.8
COc1ccccc1C(=O)NCCC(=O)NCC(c1ccco1)N1CCCC1 (stereo not drawn)	-26.6%	-3.8%[11.6 µM]	.	1.2%	11.7µM*	.
CCOC(=O)c1[nH]c(=S)n(-c2ccccc2)c1C(=O)OCC	.	133.6%	.	.	.	.
COc1ccc(N2C(=O)CC(N(CCc3ccc(OC)c(OC)c3)C(=S)Nc3ccccc3)C2=O)cc1 (stereo not drawn)	4.65µM*	2.2%	-1.6	-10.7%	?	10.6
O=C(Nc1ccccc1)C1=C[C@@H](C2CCCCC2)C[C@@H](OCCCCO)O1	97.8%	2.1%	73.7*	-0.9%	0.0%	172.4*
CCOc1ccc(OCCCCNCCN)cc1	.	.	-4.1	2.4%	?	6.6
COC(=O)c1sccc1NC(=O)C1C2C=CC(C2)C1C(=O)O (stereo not drawn)	8.1%	-3.0%	-6.4	-5.0%	16.9%	-2.2
Cn1nc(C(C)(C)C)cc1C(=O)N1CCC(C)(C(=O)NS(=O)(=O)C2CC2)C1 (stereo not drawn)	.	3.3%	.	.	.	.
SMILES	Pf growth 48h	AMA1-RON2 inh	Cycloheximide cs	SARS PLP yeast	Pf growth 96h	Shiga inhibitor
Fc1ccc(CNC(=S)Nc2cccc(C(F)(F)F)c2)cc1	?	-7.7%[2.32 µM]	13.4*	.	29.5%	18.0
COc1ccc(NC(=O)CSc2ccc3nnc(CCNC(=O)c4ccccc4)n3n2)cc1OC	6.2%	-4.1%	9.1	-0.2%	-11.3%	-16.5
c1ccc(CNc2cncnc2)cc1	1.1%	-1.0%	-3.2	0.5%	3.4%	.
CCN1CCN(CCCNC(=O)c2cc3c(=O)[nH]c4ccccc4c3s2)CC1	.	5.7%	-5.3	6.2%[6.58 µM]	10.4µM*	-3.7
Cc1nc(SCC(=O)N2c3ccccc3NC(=O)CC2C)c2c(C)c(C)sc2n1 (stereo not drawn)	?	28.0%	.	-1.9%	13.1µM*	.
Cc1nn(-c2ccc(F)cc2)c(Cl)c1/C=N/NC(=O)c1cccs1	-62.9%	-10.4%	30.0*	-9.8%	?	58.8*
O=c1oc(Cc2ccccc2)nc2ccccc12	44.3%	-8.5%	13.7*	-1.6%	28.8%	14.5
O=C1CCc2ccc(NS(=O)(=O)c3ccc(F)cc3)cc2N1	10.7%	7.6%	7.2	2.8%	15.2%	16.9
N/N=C(/Cc1nc2ccccc2[nH]1)c1ccc([N+](=O)[O-])cc1	?	72.7%	44.3*	-10.4%	44.9%	140.6*
COCCCN1CC(=O)N2C(c3cccc(OC)c3OC)c3[nH]c4ccccc4c3C[C@H]2C1=O (stereo partly drawn)	9.28µM*	-6.2%	-3.0	0.2%	11.7µM*	-4.0
Cc1ccc(/C=C/C(=O)NCCc2c[nH]c3ccccc23)o1	-7.6%	-26.8%	2.0	-1.0%	10.0%	1.0
O=C(O)CN1C(=O)/C(=C/c2ccc(-c3cccc(Cl)c3)o2)SC1=S	.	.	-4.0	.	.	-5.5
COc1ccc(C2CC(O)(c3ccccc3)Oc3c(C)ccc(C(C)C)c32)cc1 (stereo not drawn)	.	.	-3.2	.	.	17.5
O=C(CN(C(=O)CSc1nnc(COc2ccccc2)o1)c1ccc(F)cc1)NC1CCCCC1	11.7µM*	-3.5%	-2.2	-0.8%	?	-2.4
CCN1C(=O)c2ccccc2S(=O)c2ccc(C(=O)NCCN(CC(C)C)CC(C)C)cc21 (stereo not drawn)	11.7µM*	-2.0%	-1.5	1.0%	76.3%	2.3
Cc1cccc(CN(C)C)c1OC(=O)N(C)C	19.4%	9.6%	6.7	-0.7%	5.86µM*	-15.1
Cc1c(Cl)cccc1-n1c(SCC(=O)NCc2ccccc2Cl)nnc1-c1ccncc1	8.28µM*	-8.3%	-2.7	-0.6%	8.28µM*	26.2
O=C(NC1CCCCC1)C1c2ccccc2OCC(=O)N1Cc1ccc2c(c1)OCO2 (stereo not drawn)	.	1.8%	.	.	.	.
Cn1cccc1C(=O)C(=O)Nc1ccccc1C(F)(F)F	218.6%	-17.9%	39.9*	-1.0%	0.0%	64.9*
Cc1ccc2cc(CCNS(=O)(=O)c3ccc(F)cc3)c(=O)[nH]c2c1C	?	0.0%	-0.2	0.3%	19.2%	-14.5
O=C1CC(c2ccc3c(c2)OCO3)c2cc(O)ccc2O1 (stereo not drawn)	.	.	-1.4	.	.	i
Cn1cccc1C(=O)Nc1ccc(N2CCOCC2)cc1	.	-6.5%	.	-2.2%	.	.
Cc1cc2occ(CC(=O)N(CCC(C)C)c3c(N)n(Cc4ccccc4)c(=O)[nH]c3=O)c2cc1C	?	-14.7%	.	1.4%	?	.
